# NPR1 activator = GC-A (human) enzyme activation; P16066; HEK293 GC-A cells, cGMP TR-FRET, EC30 ANP; 0% at EC30 ANP, 100% saturating ANP; activation, % at 10 µM; 370,000 tested, 0.14% active; AID 1671463; in the data active = activation above about 40%
# Target sequence (P16066 whole entry, looked up): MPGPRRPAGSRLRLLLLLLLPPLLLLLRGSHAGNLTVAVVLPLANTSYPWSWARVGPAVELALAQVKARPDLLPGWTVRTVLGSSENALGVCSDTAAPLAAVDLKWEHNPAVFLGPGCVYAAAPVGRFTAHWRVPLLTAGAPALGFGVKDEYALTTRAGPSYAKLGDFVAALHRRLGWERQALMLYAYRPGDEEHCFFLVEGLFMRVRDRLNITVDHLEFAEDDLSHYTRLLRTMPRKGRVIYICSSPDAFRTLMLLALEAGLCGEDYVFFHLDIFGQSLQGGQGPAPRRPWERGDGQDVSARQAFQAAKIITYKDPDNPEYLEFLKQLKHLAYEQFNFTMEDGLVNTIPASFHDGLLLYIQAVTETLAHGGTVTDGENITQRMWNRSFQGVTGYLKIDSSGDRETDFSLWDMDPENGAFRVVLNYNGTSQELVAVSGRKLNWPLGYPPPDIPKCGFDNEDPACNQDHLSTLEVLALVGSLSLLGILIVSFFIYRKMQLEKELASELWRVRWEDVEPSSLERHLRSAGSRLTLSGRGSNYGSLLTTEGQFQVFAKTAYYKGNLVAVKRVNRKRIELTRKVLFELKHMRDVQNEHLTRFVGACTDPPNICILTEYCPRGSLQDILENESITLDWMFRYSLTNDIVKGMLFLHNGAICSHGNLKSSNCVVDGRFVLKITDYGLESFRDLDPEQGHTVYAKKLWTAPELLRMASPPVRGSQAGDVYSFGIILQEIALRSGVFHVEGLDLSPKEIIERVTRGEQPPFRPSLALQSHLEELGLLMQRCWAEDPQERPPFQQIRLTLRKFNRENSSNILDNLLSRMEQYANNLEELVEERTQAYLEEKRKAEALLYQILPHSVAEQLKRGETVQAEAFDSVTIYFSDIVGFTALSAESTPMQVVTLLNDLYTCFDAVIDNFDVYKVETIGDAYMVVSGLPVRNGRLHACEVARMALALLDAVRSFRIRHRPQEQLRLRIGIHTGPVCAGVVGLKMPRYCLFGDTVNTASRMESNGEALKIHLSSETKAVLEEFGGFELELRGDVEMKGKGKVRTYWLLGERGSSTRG
# Rce1 inhib = blocks yeast Ras-converting enzyme | Q03530 | AID 2563 | yeast membranes, quenched prenylated peptide cleavage fluorescence | calls only | 290,000 tested, 0.27% active;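 active = fall in fluorescence gain of 50% or more versus controls, with final raw signal at or below 3038400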;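 note: plate controls were neutral control wells for no effect and wells lacking membranes for full effect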
# NPR2 activator = GC-B (human) receptor activation | P20594 | HEK293-GC-B cells, CNP EC30, cGMP TR-FRET; 0% at EC30 CNP, 100% saturating CNP | activation, % at 10 µM | 370,000 tested, 0.11% active | AID 1920062;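 active = activation at 10 µM reaching about 35% in either raw or pattern-adjusted values, limit read from the data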
# V-ATPase pHluor = regulators of yeast V-ATPase proton transport; S. cerevisiae, pHLuorin cytosolic pH fluorescence; response, % at 10 µM; 350,000 tested, 0.37% active; in the data active = response mostly above about 7.3%, no sharp cut-off; inactive = mostly below about 5.4%; note: actives read high
# NSD2 inh = NSD2 (human) methyltransferase inhibition; NSD2 peptide methylation, AlphaScreen, 120 min; 310,000 tested, 0.54% active; inhibition, % at 12.5 µM; O96028; in the data active = inhibition above about 50%
# Efflux pump mplx = antifungal efflux pump inhibition, Nile Red retention | S. cerevisiae Candida pump triplex | inhibition, % at 10 µM | 330,000 tested, 0.44% active | AID 485275;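 active = plate passing quality check with inhibition over a set limit, or well fluorescence over plate mean plus 4 SD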;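 note: Nile Red retained in pooled yeast measured as flow cytometry median fluorescence; 0% = buffer negative control and 100% = Enniatin B positive control; higher means more Nile Red kept so more efflux inhibition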
# AlphaScreen art = counter-screen for NSD2 inhibitors: AlphaScreen artifacts. shares compounds with NSD2 inh. AlphaScreen artifact counterscreen, preloaded methylated H4 peptide. AC35, µM (doses to about 10 µM), for inactives: at the top dose activity change, negative = signal loss. 1,500 tested, 9.4% active. AID 1053174; call rule not given here
# Starred values were filed as active, the others as inactive; i = inactive; . = no result given. In the library only some 1.6% were active in any assay of this set; here they are far more common.
SMILES,NPR1 activator,Rce1 inhib,NPR2 activator,V-ATPase pHluor,NSD2 inh,Efflux pump mplx,AlphaScreen art
OCCN(Cc1ccccc1)Cc1ccccc1O,-4,i,1,1,0,0,.
CC(NC(=O)CCC(=O)NC(C)c1ccccc1)c1ccccc1 (stereo not given),1,i,2,5,26,0,.
Cc1ccc(S(=O)(=O)NC(C(=O)N2CCN(S(=O)(=O)c3cccc(F)c3)CC2)C(C)C)cc1 (stereo not given),4,.,6,3,94*,.,4%
O=C(NCc1cccc(Br)c1)c1cc(-c2ccccc2)nn1CC1CC(c2cccnc2)=NO1 (stereo not given),-3,i,0,2,.,0,.
COc1cccc(N2CCN(CC(=O)N(C)Cc3ccccc3Cl)CC2)c1,-1,.,-1,.,6,.,.
Cc1cccc(NCCNc2cccc(C)c2)c1,3,i,-3,1,56*,0,-4%
O=C(CCN1C(=O)/C(=C\c2ccco2)SC1=S)Nc1ccc(C(=O)O)c(O)c1,-5,i,-4,-5,111*,0,-17%
COc1cc(NS(=O)(=O)c2ccc(NC(=S)NC(=O)/C=C/c3ccco3)cc2)ncn1,3,i,0,-1,150*,.,-4%
CC1=NOC(=O)/C1=C\c1ccc(-c2ccc(Br)cc2)o1,34,i,-5,-1,69*,.,0%
COC/C=C/C1=CC2=CC(=O)C(C)(OC(=O)c3cnc4ccccc4n3)C(=O)C2=CN1CC1CC1 (stereo not given),.,i,.,-4,.,0,.
CCCCNC(=O)C[C@@H]1C(=O)N(Cc2ccc(OC)cc2)/C2=C/CCCCC[C@@]21C(=O)OCC,2,.,6,.,.,.,.
O=C(Nc1cccc(O)c1)c1ccc(Br)cc1,8,i,-5,2,67*,0,0%
CCN(CC)C(=O)C1CCCN(Cc2ccc(OC)c(C)c2C)C1 (stereo not given),-8,i,-6,5,53*,0,-5%
CC1=C(C(=O)N(C)C)CC(CC(=O)NC2CCCCC2)C(=O)N1Cc1ccccc1 (stereo not given),-3,.,-1,-1,.,.,.
Fc1ccc(N2CCN(c3ccc4c(C(F)(F)F)cc(C(F)(F)F)nc4n3)CC2)cc1,3,i,-1,1,121*,0,-2%
Cc1ccc(/C=C2/SC(=S)N(C3CCCCC3)C2=O)o1,2,i,2,5,.,0,.
COC(=O)[C@]12C[C@H](CC(=O)N3CCC(c4ccccc4)CC3)C(=O)N(Cc3ccco3)C1=C[C@H](C1CCCC1)O[C@@H]2C,-6,.,-4,.,.,.,.
O=C(Cn1cncn1)N/N=C/c1ccncc1,-1,i,1,-6,.,0,.
O=C(CSc1nc(-c2ccccc2)c(-c2ccccc2)o1)Nc1nnc(-c2ccccc2)s1,-6,i,-7,-2,76*,0,2%
COc1cccc(CNC(=S)Nc2ccc(Cl)cc2C)c1,4,i,-3,0,75*,0,3%
Cc1cc2ncn(-c3ncccc3[N+](=O)[O-])c2cc1C,9,i,6,9,7,0,.
CCOC(=O)[C@]12CCCCC/C=C\1N(CCc1ccc(Cl)cc1)C(=O)[C@H]2CC(=O)N1CCCC1,-10,.,0,.,.,.,.
COc1ccc(C(=O)OCC(=O)Nc2c(C)n(C)n(-c3ccccc3)c2=O)cc1,-2,.,3,0,51*,0,-2%
O=C1/C(=C/c2ccc(O)c(O)c2)SC(=S)N1Nc1ccccc1,.,i,.,0,88*,.,2.4µM*
Cc1nnc(N/N=C/c2ccc(-c3ccccc3F)o2)n1N,0,i,-7,-3,85*,0,-1%
SMILES,NPR1 activator,Rce1 inhib,NPR2 activator,V-ATPase pHluor,NSD2 inh,Efflux pump mplx,AlphaScreen art
Cn1cc(-c2ccccc2C(N)=O)c(=O)c2ccccc21,1,i,-1,8,56*,0,-1%
COC(=O)[C@H]1C[C@@]2(N3CCCC3)c3ccccc3N[C@H]2N1S(C)(=O)=O,-6,.,-2,.,.,.,.
COCCn1c2nc(=O)n(-c3ccccc3)c(=O)c-2nc2ccccc21,3,.,3,-26,50*,.,0%
COc1ccccc1CNC(=O)C(NC(=O)Nc1ccccc1)C(C)C (stereo not given),2,i,-1,-2,106*,0,-4%
S=c1[nH]ncn1NCc1ccc(Cl)cc1Cl,-3,.,0,-1,2,0,.
O=C(CSc1nnc(-c2ccc(Cl)cc2)n1-c1ccccc1)NN=Cc1c[nH]c2ccccc12,-14,.,-6,.,-1,.,.
